Source: PubChem BioAssay AID1117270 (Broad Institute, 2014)
Entries with a potency or affinity are not part of this list. Activity calls are given as the source filed them.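 How the source made its calls: active means compounds with a valid dose curve toward the stimulated control whose half-maximal dose is at most twice the top dose; inconclusive means curve fit judged invalid or of poor quality; inactive means the rest.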

assay: inducers of E-selectin gene expression, confirmation, orthogonal assay for E-selectin inducer project, cell-based, HUVEC, RT-qPCR, dry powder (AID 1117270); conditions: HUVEC SELE mRNA, 7 h; at 38 µM unless noted

Row | Compound | max activity
1 | O=C(O)C1CCN(c2nc(-c3ccccc3)c3cc(Br)ccc3n2)CC1 | -4.71% [at 0.038 µM] (inactive)
2 | Cc1cc2ccccc2n1CCNC(=O)COc1ccc2ccccc2c1 | 9.31% [at 10 µM] (inactive)
3 | Cc1ccc(CSc2nc3[nH]ncc3c(=O)[nH]2)cc1 | 8.8% [at 0.0001 µM] (inactive)
4 | Cc1cc(C)c(S(=O)(=O)NCCn2c(C)cc3ccccc32)c(C)c1 | -91.1% (inactive)
5 | CCc1ccc(-n2c(=S)sc3c(=O)n(-c4ccccc4C)c(SCC(=O)O)nc32)cc1 | 9.28% [at 10 µM] (inactive)
6 | Cc1cc2cc(CNC(=O)Nc3cccc(Cl)c3)ccc2n1C | 7.76% [at 1.2 µM] (inactive)
7 | Cc1ccc(S(=O)(=O)NCc2ccc3c(c2)cc(C)n3C)cc1 | 4.64% (inactive)
8 | COc1ccc(Nc2ccccc2N)cc1 | 12.2% (inactive)
9 | O=C(c1c(F)cccc1F)N(Cc1ccccc1)Cc1ccccc1 | -17.4% [at 0.16 µM] (inactive)
10 | Cc1cc2cc(CNC(=O)Nc3ccc(Cl)c(Cl)c3)ccc2n1C | -8.31% (inactive)
11 | COc1cc(CC2C(=O)Nc3ccccc32)cc(C)c1O (centres undefined) | 8.57% [at 0.038 µM] (inactive)
12 | CCc1cccc2c1NC1(CCCC1)CC2C (centres undefined) | 7.51% [at 5 µM] (inactive)
13 | CNc1ccccc1C(C)(C)c1cc(-c2cccc(OC)c2)no1 | -5.8% [at 0.0001 µM] (inactive)
14 | OCc1ccc(-c2nn(Cc3ccccc3)c3ccccc23)o1 | 6.5% [at 2.6 µM] (inactive)
